Measurements as given in PubChem BioAssay (NCATS).
Several values for one entry are separate records, joined by “and”; a condition that tells them apart may be missing. Equal entries are not always repeated. Results filed as inconclusive are left out. The source holds several records for some structures; these can differ, active in one and inactive in another. Values without a mark were called inactive. Activity calls are given as the source filed them. The call rests on the fitted dose curve; in most records, active means well fitted cell-killing curve with a large enough effect; inconclusive means small, poorly fitted or top-dose-only effect, or effect the other way; inactive means flat fitted curve, though single readings scatter.

Test: qHTS assay for cell viability of HEK293 cells (AID 743288); further: nearly all actives have a fitted effect of over 50% in size
Details: ATP luminescence (CellTiter-Glo), 18 h; max response: active compounds read low
Source text: National Center for Advancing Translational Sciences [NCATS]
NIH Chemical Genomics Center [NCGC]
U.S. Environmental Protection Agency [EPA]
National Institutes of Environmental Health Sciences [NIEHS]
National Toxicology Program [NTP]
U.S. Food and Drug Administration [FDA]
The CellTiter-Glo Luminescent Cell Viability Assay (Promega, Madison, WI) is a homogeneous method to determine the number of viable cells in culture based on quantitation of the ATP present, which signals the presence of metabolically active cells. This cell viability assay was used to screen environmental chemicals in the Hek293 cell line.
Tox21 Assay Protocol Summary:
Cell viability after compound treatment was measured using a luciferase-coupled ATP quantitation assay (CellTiter-Glo viability assay, Promega, Madison, WI) in parental HEK293 cells. Total intracellular ATP content corresponds to the number of metabolically competent cells after compound treatment. The cells were dispensed at 2,000 cells/5 uL/well in 1,536-well white/solid bottom assay plates using a Flying Reagent Dispenser (Aurora Discovery, San Diego, CA). The cells were incubated a minimum of 5 h at 37 C, followed by the addition of 23 nL of compounds dissolved in DMSO, positive controls or DMSO only using a pintool work station (Kalypsys, San Diego, CA). The assay plates were incubated for 18 h at 37 C, followed by the addition of 5 uL/well of CellTiter-Glo reagent. After 30 min incubation at room temperature, the luminescence intensity of the plates was measured using a ViewLux plate reader (PerkinElmer, Shelton, CT).
On the % scale 0 is the no-effect control and ±100 the full control effect; potency means the concentration at half of the fitted maximal effect.

| Compound | max response | Potency |
| --- | --- | --- |
| CCNc1nc(NC(C)CC)nc(OC)n1 (stereo unspecified) | -2.08% | – |
| C=C(C)C(=O)OCCCCCCCCCCCC | -6.64% | – |
| N[C@@H]1[C@@H](O)[C@H](O)[C@@H](CO)O[C@H]1O | -8.29% | – |
| CC(C)CCCCCOC(=O)CS | -8.32% | – |
| CCCCCCCCCCCCCCCC | -2.82% | – |
| O=C(Cl)c1cc(Cl)cc(Cl)c1 | -4.86% | – |
| CCC(=O)C1C(=O)CC(C(=O)O)CC1=O (stereo unspecified) | 6.24% | – |
| CC(=O)OC(C)(C)C1CC=C(C)CC1 (stereo unspecified) | -11.3% | – |
| CCCCCC1CCC(=O)O1 (stereo unspecified) | -7.91% | – |
| CCO[Si](CCC#N)(OCC)OCC | -14.2% | – |
| O=C(c1ccccc1)c1ccc(O)c(O)c1O | -12.1% | – |
| Brc1ccc(Br)c(Br)c1 | -15.6% | – |
| O=[N+]([O-])C(CO)(CO)CO | -13.7% | – |
| CCCCCCCCCCCC(=O)OC | – | 25.1 µM (active) |
| CCCCC/C=C\C/C=C\CCCCCCCC(=O)OC | -12.5% | – |
| Cc1ccc(S(=O)(=O)N=C=O)cc1 | -6.04% | – |
| O=C1CCC(C2CCCCC2)CC1 | -5.89% | – |
| COC(=O)c1cccc(C)c1S(=O)(=O)NC(=O)Nc1nc(OCC(F)(F)F)nc(N(C)C)n1 | -5.64% | – |
| C=CC(=O)OCC[N+](C)(C)C | -5.74% | – |
| CC1=CC2C3CC(C=C3C)C2C1 (stereo unspecified) | -3.16% | – |

| Compound | max response | Potency |
| --- | --- | --- |
| O=c1[nH]c(=O)c2[nH]cnc2[nH]1 | -12.8% | – |
| CCCCCCCCCCO | -9.96% and -5.95% | – |
| Nc1c(N=Nc2ccc(S(=O)(=O)CCOS(=O)(=O)O)cc2)c(S(=O)(=O)O)cc2cc(S(=O)(=O)O)c(N=Nc3ccc(S(=O)(=O)CCOS(=O)(=O)O)cc3)c(O)c12 | – | 35.5 µM (active) |
| CC(=O)OC1CCC(C(C)(C)C)CC1 (stereo unspecified) | -10.3% | – |
| OC1CCC(C2CCCCC2)CC1 (stereo unspecified) | -12.9% | – |
| CCCCC(CC)CN1C(=O)C2C3C=CC(C3)C2C1=O (stereo unspecified) | -5.32% | – |
| O=S(c1ccc(Cl)cc1)c1cc(Cl)c(Cl)cc1Cl (stereo unspecified) | -14.5% | – |
| CC1(C)C(=O)N(Cl)C(=O)N1Cl | -4.37% | – |
| CCCCCCCC[Si](Cl)(Cl)Cl | -3.47% | – |
| CCOCCOCCOCC | -13.3% | – |
| CC(C)=CCC/C(C)=C\CO | -0.935% | – |
| O=C(Cl)c1ccc(C(=O)Cl)cc1 | -8.26% | – |
| C=CCCCCCCCCCC | -2.08% | – |
| C[Si](C)(C)N[Si](C)(C)C | -5.89% | – |
| C=CCCCCCCCCCCCC | 5.27% | – |
| CCOC(=O)c1ccccc1C | 0.0695% | – |
| CC1COCc2cc3c(cc21)C(C)(C)C(C)C3(C)C (stereo unspecified) | -3.83% | – |
| Cc1cc(C)c(N)c(Cl)c1 | -10.1% | – |
| COC(=O)c1ccc(I)cc1S(=O)(=O)NC(=O)Nc1nc(C)nc(OC)n1 | -13.7% | – |
| CCCCOCC(C)O (stereo unspecified) | -2.11% | 1410 µM (active) |
